Measured values from PubChem BioAssay.
For some of these results: Measured potencies and affinities stand elsewhere. The source made the active and inactive calls.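 The calls were made as follows, unless noted: active = membrane potential signal rise above negative control mean plus 3 SD in both duplicates, also active in the earlier TRPC4 screen; inactive = the rest.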

Key:
[1] = tested on: TRPC4 beta (transient receptor potential cation channel C4), mouse; assay: activators of mouse TRPC4 channel, confirmation, cell-based, Fluo4 calcium, HEK293 TRPC4beta/mu-opioid, duplicates, 10 µM (AID 2426;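 active = fluorescence ratio normalized to control raised more than 50% in primary screen plus both repeat runs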); settings: Fluo4 calcium fluorescence, at 10 µM; stronger effect = higher value
[2] = tested on: transient receptor potential cation channel C4 beta (TRPC4), mouse; assay: activators of mouse TRPC4 channel, confirmation, cell-based, second round, Fluo4, HEK293 TRPC4beta/mu-opioid, 1 µM (AID 2461;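 active = primary screen active and over 50% activation in each of two duplicate runs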); settings: Fluo4 calcium fluorescence, at 1 µM; stronger effect = higher value
[3] = tested on: TRPC4 (transient receptor potential cation channel C4 beta), mouse; assay: positive allosteric modulators of mouse TRPC4, confirmation, cell-based, second round, Fluo-4, HEK293 TRPC4beta/mu-opioid, 1 µM (AID 2554;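 active = primary screen hit whose fluorescence ratio, in both repeats, exceeds the weak agonist control mean by 3 SD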); settings: DAMGO EC20, Fluo-4 calcium flux, at 1 µM; stronger effect = higher value
[4] = tested on: TRPC4 beta (transient receptor potential cation channel C4), mouse; assay: positive allosteric modulators of mouse TRPC4, confirmation, cell-based, Fluo-4, HEK293 TRPC4beta/mu-opioid (AID 2555;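 active = primary screen hit whose calcium fluorescence ratio, in both repeats, exceeds the weak agonist control mean by 3 SD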); settings: DAMGO EC20, Fluo-4 calcium flux, at 10 µM; stronger effect = higher value
[5] = target: Short transient receptor potential channel 4 (Mus musculus) (UniProt Q9QUQ5); assay: inhibitors of mouse TRPC4 channel, confirmation, cell-based, Fluo4, HEK293 TRPC4beta/mu-opioid (AID 2636;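 active = calcium signal cut by more than 3 SD below the full-agonist control yet still positive, in both repeats and the earlier primary screen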); settings: DAMGO, Fluo4 calcium flux, at 10 µM; stronger effect = higher value
Sequence of Short transient receptor potential channel 4 (Mus musculus) (Q9QUQ5 whole entry, looked up): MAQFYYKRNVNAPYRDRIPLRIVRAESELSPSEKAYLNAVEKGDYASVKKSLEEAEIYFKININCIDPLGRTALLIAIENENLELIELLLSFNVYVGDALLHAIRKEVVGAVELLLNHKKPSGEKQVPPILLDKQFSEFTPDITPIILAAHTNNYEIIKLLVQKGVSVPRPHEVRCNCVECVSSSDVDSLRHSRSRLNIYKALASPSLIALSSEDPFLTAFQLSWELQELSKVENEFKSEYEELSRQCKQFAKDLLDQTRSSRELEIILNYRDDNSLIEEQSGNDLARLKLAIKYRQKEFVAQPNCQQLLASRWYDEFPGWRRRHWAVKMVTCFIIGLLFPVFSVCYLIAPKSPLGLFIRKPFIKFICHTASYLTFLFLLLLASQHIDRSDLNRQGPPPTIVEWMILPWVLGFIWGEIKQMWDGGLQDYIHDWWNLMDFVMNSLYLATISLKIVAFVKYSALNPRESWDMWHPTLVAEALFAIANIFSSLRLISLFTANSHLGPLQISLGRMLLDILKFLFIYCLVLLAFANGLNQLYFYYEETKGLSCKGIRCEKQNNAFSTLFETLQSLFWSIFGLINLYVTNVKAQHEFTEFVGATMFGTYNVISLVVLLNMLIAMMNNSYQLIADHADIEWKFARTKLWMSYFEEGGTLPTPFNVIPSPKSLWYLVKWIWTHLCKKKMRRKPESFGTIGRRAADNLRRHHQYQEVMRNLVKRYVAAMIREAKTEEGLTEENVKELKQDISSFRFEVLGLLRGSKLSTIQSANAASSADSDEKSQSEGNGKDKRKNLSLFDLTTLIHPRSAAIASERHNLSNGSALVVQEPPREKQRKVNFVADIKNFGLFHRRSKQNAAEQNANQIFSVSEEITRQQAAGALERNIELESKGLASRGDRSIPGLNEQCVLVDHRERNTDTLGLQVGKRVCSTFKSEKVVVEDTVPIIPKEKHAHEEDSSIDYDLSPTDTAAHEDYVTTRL

[6] = target: Short transient receptor potential channel 4 (Mus musculus) (UniProt Q9QUQ5); assay: inhibitors of mouse TRPC4 channel, confirmation, cell-based, second round, Fluo4, HEK293 TRPC4beta/mu-opioid, 1 µM (AID 2637;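 active = calcium signal ratio cut to more than 3 SD under the fully stimulated control mean yet still positive, in both repeats and the primary screen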); settings: Fluo4 calcium flux, DAMGO, at 1 µM; stronger effect = higher value
[7] = target: Short transient receptor potential channel 4 (Mus musculus) (UniProt Q9QUQ5); assay: mouse TRPC4 channel activators, dose response, cell-based, HEK293 TRPC4/mu-opioid, Fluo-4 calcium (AID 434937;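 active = primary screen activator hit with a dose response curve and TRPC4 channel activation at any tested dose; inactive = no activation, no dose response, or not a primary hit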)
[8] = target: Short transient receptor potential channel 4 (Mus musculus) (UniProt Q9QUQ5); assay: TRPC4 positive allosteric modulators, dose response, cell-based, HEK293 TRPC4/mu-opioid, Fluo-4 calcium, EC20 DAMGO (AID 434941;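 active = earlier screen potentiator hit that boosts the TRPC4 ion channel at some dose, with a dose response; inactive = no potentiation, no dose response, or not a prior hit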;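 also: calcium entry triggered by an EC20 dose of DAMGO at the co-expressed mu-opioid receptor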)
[9] = target: Short transient receptor potential channel 4 (Mus musculus) (UniProt Q9QUQ5); assay: mouse TRPC4 channel inhibitors, dose response, cell-based, HEK293 TRPC4/mu-opioid, Fluo-4 calcium (AID 434942;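 active = primary screen inhibitor hit that blocks the TRPC4 channel at some tested dose, yielding a dose curve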)
[10] = target: Short transient receptor potential channel 6 (Mus musculus) (UniProt Q61143); assay: inhibition of mouse TRPC6 channel, confirmation, selectivity assay for TRPC4 inhibitor project, cell-based, HEK293, membrane potential dye, duplicate (AID 434948;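 active = active in primary screen and both duplicates, each dropping signal beyond three positive-control SD with fluorescence still positive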); settings: HEK293 TRPC6, membrane potential dye fluorescence, at 10 µM, stimulated with maximal-effect acetylcholine; stronger effect = higher value
Sequence of Short transient receptor potential channel 6 (Mus musculus) (Q61143 whole entry, looked up): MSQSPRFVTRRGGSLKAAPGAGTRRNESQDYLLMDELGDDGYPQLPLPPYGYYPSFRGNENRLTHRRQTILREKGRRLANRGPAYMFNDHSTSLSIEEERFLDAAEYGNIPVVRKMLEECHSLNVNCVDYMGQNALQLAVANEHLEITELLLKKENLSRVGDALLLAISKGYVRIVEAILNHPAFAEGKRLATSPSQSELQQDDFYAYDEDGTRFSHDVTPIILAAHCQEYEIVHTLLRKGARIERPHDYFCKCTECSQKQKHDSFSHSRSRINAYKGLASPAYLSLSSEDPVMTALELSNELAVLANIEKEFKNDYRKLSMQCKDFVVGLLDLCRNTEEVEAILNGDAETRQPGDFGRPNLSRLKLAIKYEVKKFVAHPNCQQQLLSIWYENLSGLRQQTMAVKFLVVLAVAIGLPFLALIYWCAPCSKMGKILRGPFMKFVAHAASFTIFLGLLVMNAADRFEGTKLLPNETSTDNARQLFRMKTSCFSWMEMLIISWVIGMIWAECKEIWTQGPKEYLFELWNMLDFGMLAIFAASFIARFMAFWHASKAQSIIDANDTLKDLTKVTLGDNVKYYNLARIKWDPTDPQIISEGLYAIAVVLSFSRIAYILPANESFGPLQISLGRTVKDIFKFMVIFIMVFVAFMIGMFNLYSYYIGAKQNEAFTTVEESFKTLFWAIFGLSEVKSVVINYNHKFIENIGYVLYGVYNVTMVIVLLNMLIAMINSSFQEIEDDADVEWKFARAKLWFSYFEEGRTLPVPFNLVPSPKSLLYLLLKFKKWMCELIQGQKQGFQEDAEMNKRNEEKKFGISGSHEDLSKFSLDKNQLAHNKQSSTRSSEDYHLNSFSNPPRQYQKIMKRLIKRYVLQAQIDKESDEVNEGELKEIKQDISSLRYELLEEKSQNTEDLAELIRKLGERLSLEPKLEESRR

[11] = target: Short transient receptor potential channel 6 (Mus musculus) (UniProt Q61143); assay: activation of mouse TRPC6 channel, confirmation, selectivity assay for TRPC4 activator project, cell-based, HEK293, membrane potential dye, duplicate (AID 434950); settings: HEK293 TRPC6, membrane potential fluorescence, at 10 µM; stronger effect = higher value
[12] = target: Short transient receptor potential channel 6 (Mus musculus) (UniProt Q61143); assay: TRPC6 potentiation by TRPC4 potentiator hits, confirmation, selectivity assay for TRPC4 potentiator project, HEK293 cells, membrane potential dye, duplicate (AID 434952;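 active = compound raising the membrane signal above positive-control mean plus 3 SD in both repeats, and a primary screen hit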); settings: HEK293 TRPC6, membrane potential dye fluorescence, at 10 µM, maximal acetylcholine added after compound; stronger effect = higher value
[13] = target: Short transient receptor potential channel 4 (Mus musculus) (UniProt Q9QUQ5); assay: calcium flux activators in TRPC4/5HT1a cells, counter-screen for TRPC4 activator project, cell-based, second counter screen, HEK293 TRPC4/5HT1a, Fluo-4 (AID 434977;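 active = calcium signal rise above buffer-control mean plus 5 SD in both duplicates, and also a hit in the primary screen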); settings: Fluo-4 calcium flux, at 10 µM; stronger effect = higher value
[14] = calcium flux inhibitors in TRPC4/5HT1a cells, confirmation, counter-screen for TRPC4 inhibitor project, cell-based, second counter screen, HEK293 TRPC4/5HT1a, Fluo-4 (AID 434978;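 active = primary screen active whose calcium signal fell more than 3 SD beyond the full-serotonin control mean in both duplicate plates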;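 also: serotonin given first at submaximal then at maximal dose after compound preincubation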); settings: Fluo-4 calcium flux, at 10 µM, serotonin added to trigger calcium flux; stronger effect = higher value
[15] = tested on: TRPC4 (mouse), co-expressed with 5HT1a in HEK293; assay: calcium flux potentiators in TRPC4/5HT1a cells, confirmation, counter-screen for TRPC4 potentiator project, cell-based, second counter screen, HEK293 TRPC4/5HT1a, Fluo-4 (AID 434979;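 active = signal rise over 3 SD above mean of control wells given weak agonist, in both repeats and first screen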); settings: Fluo-4 calcium flux, at 10 µM, serotonin added at its EC20 dose; stronger effect = higher value
[16] = calcium flux activation in mu-opioid HEK293 cells, confirmation, counter-screen for TRPC4 activator project, cell-based, HEK293 mu-opioid receptor line (AID 449723;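 active = hit in primary screen, with calcium signal over 5 SD above buffer well mean in both duplicates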;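 also: counter screen cells carry the mu-opioid receptor alone and lack TRPC4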); settings: Fluo-4 calcium fluorescence, at 10 µM; stronger effect = higher value
[17] = calcium flux enhancement in mu-opioid HEK293 cells, confirmation, counter-screen for TRPC4 allosteric potentiator project, cell-based, HEK293 mu-opioid receptor line (AID 449724;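 active = calcium signal rise more than 3 SD above the low-dose agonist control mean, in both duplicate plates and the primary screen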); settings: Fluo-4 calcium flux, at 10 µM, compound added before EC20 DAMGO stimulus; stronger effect = higher value
[18] = thallium flux activation in parental CHO cells, counter-screen for KCNQ1 potentiator project (AID 493006;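 active = duplicate-averaged activation above buffer control mean plus 5 SD of those controls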;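 as to activation: fluorescence ratio of max minus min over baseline after K+ and Tl+ depolarization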); settings: parental CHO-K1 cells, FluxOR thallium flux, at 10 µM; stronger effect = higher value
[19] = target: Potassium voltage-gated channel subfamily KQT member 1 (Homo sapiens) (UniProt P51787); assay: KCNQ1 potassium channel potentiators, confirmation, FluxOR thallium flux, CHO cells, duplicates (AID 493007;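 active = potentiation averaged over duplicate wells exceeding buffer-only control mean by more than 3 SD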;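 as to outcome: cells depolarized by a potassium plus thallium sulfate stimulus after compound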;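 as to potentiation: 0% = buffer-only wells and 100% = R-L3 activator control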); settings: KCNQ1 cell line, FluxOR thallium flux fluorescence, at 10 µM; stronger effect = higher value, % of reference activator effect, buffer zero
Sequence of Potassium voltage-gated channel subfamily KQT member 1 (Homo sapiens) (P51787 whole entry, looked up): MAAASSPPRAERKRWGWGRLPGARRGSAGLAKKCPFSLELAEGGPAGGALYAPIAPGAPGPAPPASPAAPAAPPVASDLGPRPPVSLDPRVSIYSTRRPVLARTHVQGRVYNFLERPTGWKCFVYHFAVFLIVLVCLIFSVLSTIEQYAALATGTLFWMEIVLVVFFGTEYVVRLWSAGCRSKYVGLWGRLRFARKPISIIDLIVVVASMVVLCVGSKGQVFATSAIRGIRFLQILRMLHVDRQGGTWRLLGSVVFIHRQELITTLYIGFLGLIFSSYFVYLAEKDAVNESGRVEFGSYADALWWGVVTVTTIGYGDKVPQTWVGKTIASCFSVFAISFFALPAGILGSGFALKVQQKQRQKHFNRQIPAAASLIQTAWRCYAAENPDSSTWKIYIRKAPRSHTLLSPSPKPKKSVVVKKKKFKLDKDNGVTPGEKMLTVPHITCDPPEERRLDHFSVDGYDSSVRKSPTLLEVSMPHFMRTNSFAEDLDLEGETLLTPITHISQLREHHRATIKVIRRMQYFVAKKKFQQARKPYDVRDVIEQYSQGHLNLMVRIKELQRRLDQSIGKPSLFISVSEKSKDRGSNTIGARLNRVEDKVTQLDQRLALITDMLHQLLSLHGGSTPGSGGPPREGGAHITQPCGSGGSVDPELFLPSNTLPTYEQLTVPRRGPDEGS

[20] = target: Potassium voltage-gated channel subfamily KQT member 2 (Rattus norvegicus) (UniProt O88943); assay: rat KCNQ2 channel potentiation, selectivity assay for KCNQ1 potentiator project, KCNQ2-CHO-K1 cells (AID 493009;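 active = mean duplicate potentiation above the buffer control mean plus 5 SD of buffer wells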;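 also: assay conditions were tuned for KCNQ1 rather than KCNQ2 modulators; signal is max minus min fluorescence divided by baseline after thallium stimulus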); settings: FluxOR thallium flux fluorescence, at 10 µM; stronger effect = higher value, scaled: buffer 0, activator control 100
Sequence of Potassium voltage-gated channel subfamily KQT member 2 (Rattus norvegicus) (O88943 whole entry, looked up): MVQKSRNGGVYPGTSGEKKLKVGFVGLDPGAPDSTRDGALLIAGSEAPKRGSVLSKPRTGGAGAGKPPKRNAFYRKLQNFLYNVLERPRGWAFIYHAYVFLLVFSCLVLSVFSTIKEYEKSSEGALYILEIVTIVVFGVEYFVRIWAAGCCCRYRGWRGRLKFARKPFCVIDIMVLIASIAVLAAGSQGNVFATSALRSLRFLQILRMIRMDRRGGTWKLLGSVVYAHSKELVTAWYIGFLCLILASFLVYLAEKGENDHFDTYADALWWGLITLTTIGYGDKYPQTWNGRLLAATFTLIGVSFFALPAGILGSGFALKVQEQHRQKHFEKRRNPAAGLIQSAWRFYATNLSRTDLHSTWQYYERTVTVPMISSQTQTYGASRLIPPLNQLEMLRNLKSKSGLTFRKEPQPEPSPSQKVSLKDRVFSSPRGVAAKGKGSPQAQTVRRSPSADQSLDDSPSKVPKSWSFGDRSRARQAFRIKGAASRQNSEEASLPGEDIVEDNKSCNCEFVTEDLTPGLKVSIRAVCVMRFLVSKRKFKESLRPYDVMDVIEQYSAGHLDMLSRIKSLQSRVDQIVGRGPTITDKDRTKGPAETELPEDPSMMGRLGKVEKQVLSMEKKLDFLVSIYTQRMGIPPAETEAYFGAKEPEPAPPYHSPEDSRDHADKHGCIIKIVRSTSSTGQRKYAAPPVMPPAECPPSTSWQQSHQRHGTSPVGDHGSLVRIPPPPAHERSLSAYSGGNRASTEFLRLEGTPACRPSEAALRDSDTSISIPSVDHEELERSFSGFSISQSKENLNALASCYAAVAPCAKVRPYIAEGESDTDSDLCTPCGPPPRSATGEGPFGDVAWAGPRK

COc1ccccc1CCc1nnc(CCC(=O)NCCCOc2cccnc2)o1
active: inhibition [5] 48%
inactive: outcome [1] | outcome [2] | outcome [3] | outcome [4] | outcome [6] | outcome [7] | outcome [8] | outcome [9] | outcome [10] | outcome [11] | outcome [12] | outcome [13] | outcome [14] | outcome [15] | outcome [16] | outcome [17]

Cc1ccc(C(=O)O)cc1N=Cc1cc(Br)cc(Br)c1O
active: activation [18] 222% | potentiation [19] 164% | potentiation [20] 192%
inactive: outcome [1] | outcome [2] | outcome [3] | outcome [4] | outcome [5] | outcome [6] | outcome [7] | outcome [8] | outcome [9] | outcome [10] | outcome [11] | outcome [12] | outcome [13] | outcome [14] | outcome [15] | outcome [16] | outcome [17]

CN(Cc1ccccc1)Cc1nc2c(c(=O)n(C)c(=O)n2C)n1CCCc1ccccc1
inactive: outcome [1] | outcome [2] | outcome [3] | outcome [4] | outcome [5] | outcome [6] | outcome [7] | outcome [8] | outcome [9] | outcome [10] | outcome [11] | outcome [12] | outcome [13] | outcome [14] | outcome [16] | outcome [17]
active: potentiation [15] 8.51%

O=C(O)CCCN1C(=O)/C(=C\c2ccc(-c3nc4ccccc4s3)o2)SC1=S
inactive: outcome [1] | outcome [2] | outcome [3] | outcome [5] | outcome [6] | outcome [7] | outcome [8] | outcome [9] | outcome [10] | outcome [11] | outcome [12] | outcome [13] | outcome [14] | outcome [16] | outcome [17] | outcome [18] | outcome [19] | outcome [20]
active: potentiation [4] 10% | potentiation [15] 22.6%

Cc1ccc(S(=O)(=O)Nc2ccc(N=Nc3ccc(O)cc3)cc2)cc1
inactive: outcome [1] | outcome [2] | outcome [3] | outcome [4] | outcome [5] | outcome [6] | outcome [7] | outcome [8] | outcome [9] | outcome [10] | outcome [11] | outcome [12] | outcome [13] | outcome [14] | outcome [15] | outcome [16] | outcome [17]

CCCc1nc2oc3c(NCCCN(C)C)ncnc3c2c2c1CCCC2
inactive: outcome [1] | outcome [2] | outcome [3] | outcome [4] | outcome [5] | outcome [6] | outcome [7] | outcome [8] | outcome [9] | outcome [10] | outcome [11] | outcome [12] | outcome [13] | outcome [14] | outcome [15] | outcome [16] | outcome [17] | outcome [18] | outcome [19] | outcome [20]

CN(CCCNC(=O)CCCOc1cc(=O)n(C)c2ccccc12)Cc1ccccc1
active: potentiation [3] 21% | potentiation [4] 14% | potentiation [15] 20.2%
inactive: outcome [1] | outcome [2] | outcome [5] | outcome [6] | outcome [7] | outcome [8] | outcome [9] | outcome [10] | outcome [11] | outcome [12] | outcome [13] | outcome [14] | outcome [16] | outcome [17] | outcome [18] | outcome [19] | outcome [20]

CCCCCCCCCC[n+]1cccc2c3ccccc3ccc21
inactive: outcome [1] | outcome [2] | outcome [3] | outcome [4] | outcome [5] | outcome [6] | outcome [7] | outcome [8] | outcome [9] | outcome [10] | outcome [11] | outcome [12] | outcome [13] | outcome [14] | outcome [15] | outcome [16] | outcome [17]
active: activation [18] 245% | potentiation [19] 64% | potentiation [20] 194%

CC(=O)n1cc([C@@H]2C=C(C(=O)NCc3ccccc3)O[C@H](OCc3ccc(CO)cc3)C2)c2ccccc21
active: potentiation [15] 14.7%
inactive: outcome [1] | outcome [2] | outcome [3] | outcome [4] | outcome [5] | outcome [6] | outcome [7] | outcome [8] | outcome [9] | outcome [10] | outcome [11] | outcome [12] | outcome [13] | outcome [14] | outcome [16] | outcome [17]

CCn1c(C2CC(=O)N(Cc3ccccc3)C2)nc2ccccc21 (stereo unspecified)
inactive: outcome [1] | outcome [2] | outcome [3] | outcome [5] | outcome [6] | outcome [7] | outcome [8] | outcome [9] | outcome [10] | outcome [11] | outcome [12] | outcome [13] | outcome [14] | outcome [16] | outcome [17]
active: potentiation [4] 11% | potentiation [15] 23.9%

Cc1cc(N2CCOCC2)nc(NCc2ccccc2)n1
inactive: outcome [1] | outcome [2] | outcome [3] | outcome [4] | outcome [5] | outcome [6] | outcome [7] | outcome [8] | outcome [9] | outcome [10] | outcome [11] | outcome [12] | outcome [13] | outcome [14] | outcome [15] | outcome [16] | outcome [17]

COc1ccc(NS(=O)(=O)c2ccc3ccccc3c2)c2ncccc12
inactive: outcome [1] | outcome [2] | outcome [3] | outcome [4] | outcome [5] | outcome [6] | outcome [7] | outcome [8] | outcome [9] | outcome [10] | outcome [11] | outcome [12] | outcome [13] | outcome [14] | outcome [15] | outcome [16] | outcome [17] | outcome [18]
active: potentiation [19] 49% | potentiation [20] 172%

COc1ccc(C(=O)c2no[n+]([O-])c2C(=O)c2ccc(OC)cc2)cc1
active: potentiation [3] 9% | potentiation [4] 50% | potentiation [15] 51.2%
inactive: outcome [1] | outcome [2] | outcome [5] | outcome [6] | outcome [7] | outcome [8] | outcome [9] | outcome [10] | outcome [11] | outcome [12] | outcome [13] | outcome [14] | outcome [16] | outcome [17]

CC(C)CCn1c(N2CCN(c3cccc(Cl)c3)CC2)nc2c1c(=O)[nH]c(=O)n2C
inactive: outcome [1] | outcome [2] | outcome [3] | outcome [4] | outcome [5] | outcome [6] | outcome [7] | outcome [8] | outcome [9] | outcome [10] | outcome [11] | outcome [12] | outcome [13] | outcome [14] | outcome [15] | outcome [16] | outcome [17]
